Assay results as given in PubChem BioAssay (NCI).
This is part of a sample that, as a whole, favours compounds with a hit. Of some 79,000 tested, about 15% had one in any assay. Calls of active or inactive are those of the source. Rule as the data show it: active = growth inhibition above about 70%; inactive = the rest.

How the values were obtained:
[1] = NCI Yeast Anticancer Drug Screen. Data for the rad50 strain (AID 155);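 also: 0% = growth of vehicle-only cultures of the same strain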; settings: S. cerevisiae rad50 strain growth inhibition; at 50.0 µM; hits give high values
In short: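 Genetically altered yeast (DNA repair pathway); compound treatment; growth inhibition vs vehicle ctrl.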

[2] = NCI Yeast Anticancer Drug Screen. Data for the mec2-1 strain (AID 157); settings: S. cerevisiae mec2-1 strain, at 50.0 µM, hits give high values
In short: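 Using mec2-1 yeast: add compound, measure growth, express inhibition versus vehicle-treated cultures.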

[3] = NCI Yeast Anticancer Drug Screen. Data for the sgs1 mgt1 strain (AID 161);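 also: 0% = growth of cultures given vehicle only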; settings: S. cerevisiae sgs1 mgt1 strain, at 50.0 µM, hits give high values
In short: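 This yeast growth screen uses a strain with defined DNA-repair lesions; compound-treated growth is compared with vehicle-treated growth.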

[4] = NCI Yeast Anticancer Drug Screen. Data for the cln2 rad14 strain (AID 165);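 also: 0% = growth equal to vehicle treated cultures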; settings: S. cerevisiae cln2 rad14 strain, at 50.0 µM, hits give high values
In short: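 Yeast strain cln2 rad14, bearing defects in cell cycle control and DNA repair, serves as the test system; values reflect growth inhibition compared with vehicle.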

[5] = NCI Yeast Anticancer Drug Screen. Data for the bub3 strain (AID 167); settings: S. cerevisiae bub3 mutant strain, at 50.0 µM, hits give high values
In short: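 Yeast carrying a defined mutation is treated with each compound, and growth is compared with that of vehicle-exposed cells to give inhibition.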

[6] = NCI Yeast Anticancer Drug Screen. Data for the mlh1 rad18 strain (AID 175); settings: S. cerevisiae mlh1 rad18 strain growth inhibition; at 50.0 µM; hits give high values
In short: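 Steps: expose repair-defective yeast to compound; measure growth; express inhibition against vehicle-treated controls.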

Measured: growth inhibition

CCCCc1c[nH]n(C(N)=NCCSCc2nc[nH]c2C)c1=O
inactive: [1] -7.15% | [2] -18.4% | [3] -9.95% | [4] -20.2% | [5] -2.45% | [6] -4.75%

COc1ccc(/C=N/O)cc1OC
inactive: [1] -1.8% | [2] 14.8% | [3] -2.15% | [4] 11.8% | [5] 10.9% | [6] 5.95%

Cn1c(=O)c2c(nc3n2C(CCl)CO3)n(C)c1=O (stereo unspecified)
inactive: [1] 40.5% | [2] 12.8% | [3] 7.75% | [4] 9.5% | [5] 34% | [6] 32.4%

CC(C)(C)SCC(=O)O
inactive: [1] -21.6% | [2] -19.6% | [3] -24.8% | [4] 19.5% | [5] 6.75% | [6] 1.55%

O=C1Cn2c(cc(=O)c3ccccc32)O1
inactive: [1] 37.5% | [2] 13.6% | [3] 5.9% | [4] -9.35% | [5] 9.8% | [6] 14.8%

CN(C)C(=O)/N=C1\SC(=Nc2ccccc2)C(=Nc2ccccc2)N1c1ccc([N+](=O)[O-])cc1
inactive: [1] -1.65% | [2] 5.5% | [3] -1.7% | [4] 27.2% | [5] 16.4% | [6] -12.3%

C=C1C(=O)OC2C1CCC(C)=C1C(=O)C=C(C)C12 (stereo unspecified)
inactive: [1] -24.3% | [2] -12.5% | [3] -6.6% | [4] 13.2% | [5] -13.9% | [6] -16.2%

O=C(Nc1ccc(Cl)c(C(F)(F)F)c1)C(=O)c1c(O)c2ccccc2oc1=O
inactive: [1] 9.85% | [2] 4.7% | [3] -11.7% | [4] -38.5% | [5] -19.1% | [6] 5.3%

O=c1cc2c(n[nH]1)CCCC2
inactive: [1] 8.85% | [2] 4.55% | [3] 2.55% | [4] 16.9% | [5] -0.75% | [6] 11.4%

Cc1ccc(OCc2cccc(Cl)c2)cc1
inactive: [1] 17.8% | [2] -10.4% | [3] 2.5% | [4] -2.9% | [5] -42.1% | [6] -11.3%

O=C1OC(C2Cc3cc4c(cc3C2=O)CCC4)c2ccccc21 (stereo unspecified)
inactive: [1] -33.1% | [2] -25.4% | [3] -7.75% | [4] -2.55% | [5] -18.9% | [6] -13.4%

COc1ccc2ccccc2c1C(Cc1ccccc1)NCCO (stereo unspecified)
inactive: [1] -17.2% | [2] -20.4% | [3] -2.3% | [4] -4.95% | [5] -0.55% | [6] -2.75%

CCCCCCCCCCC(CCCCCCCCCC)C1CCCC1
inactive: [1] -12.3% | [2] 16.1% | [3] 0.7% | [4] -14.6% | [5] -12.8% | [6] -12.9%

CCOC(=O)C(=O)SCC(NC(=O)OCc1ccccc1)C(=O)O (stereo unspecified)
inactive: [1] -12.9% | [2] -4.95% | [3] 11.7% | [4] -1.95% | [5] 7.75% | [6] -12.2%

CCOC(=O)/C(=C/c1cn(C(C)=O)c2ccccc12)P(C)(=O)OCC (stereo unspecified)
inactive: [1] 33.2% | [2] 52.5% | [3] 55.5% | [4] 40% | [5] 53.5% | [6] 22.2%

COc1c(C)c(C)c(OC(C)=O)c(C)c1COC(C)=O
inactive: [1] 53.9% | [2] 23.8% | [3] 33.2% | [4] 25.6% | [5] 42.9% | [6] 64.7%

COc1cccc(C=Nc2ccc(N(C)C)cc2)c1O.COc1cccc(C=Nc2ccc(N(C)C)cc2)c1O.[Co]
inactive: [1] 31.4% | [2] 5.55% | [3] 14.6% | [4] 2.9% | [5] 8.25% | [6] -2.3%

C[CH2][GeH][CH2]C.C[CH2][Ge]([CH2]C)[CH2]C
active: [1] 95.2% | [2] 97% | [4] 96.5% | [5] 96% | [6] 94.8%
inactive: [3] 60.8%

CCCC(C)c1ccc(OCc2ccc(C)cc2)cc1 (stereo unspecified)
inactive: [1] 1.6% | [2] -4.25% | [3] -18.1% | [4] 13.8% | [5] -1.05% | [6] -4.9%

COC(=O)c1ccc(OCc2ccc3nc(OC)c(OC)nc3c2)cc1
inactive: [1] -32.1% | [2] -30.4% | [3] -50.1% | [4] 7.35% | [5] -28.9% | [6] -37%

NC1C2C3C=CC(C3)C12 (stereo unspecified)
inactive: [1] 12.5% | [2] -3.85% | [3] -5.75% | [4] -28.9% | [5] -5.2% | [6] 8.95%

C=CCc1cccc(CC=C)c1OCCN(CC)CC
inactive: [1] 13.4% | [2] 17.1% | [3] 17.6% | [4] 10.2% | [5] 7.3% | [6] 16.8%

CN(C)CC(=O)c1c[nH]c(=O)[nH]c1=O
inactive: [1] 11.3% | [2] -49.1% | [3] -13.4% | [4] -63.2% | [5] -1.65% | [6] -8.55%

O=C(Oc1ccccc1Cl)C1=C(C(=O)Oc2ccccc2Cl)CCC1
inactive: [1] 51.4% | [2] -1.2% | [3] 45.5% | [4] -1.45% | [5] 4.55% | [6] 9.75%

C1CCN(SN2CCCCC2)CC1
inactive: [1] -4.4% | [2] -15.7% | [3] -3.6% | [4] -13.2% | [5] 4.75% | [6] 5.7%

O=C1OCC(CN2CCC(n3c(=O)[nH]c4ccccc43)CC2)=C1c1ccccc1
inactive: [1] -12.2% | [2] -4.65% | [3] -7.15% | [4] -25.7% | [5] -10.6% | [6] -35.9%

Cn1ccc(=O)c2ccccc21
inactive: [1] 3.1% | [2] -1% | [3] -8.55% | [4] 3.45% | [5] 6.1% | [6] 1.9%

Cc1cncc(NS(=O)(=O)c2ccc(N)cc2)n1
inactive: [1] 0.7% | [2] 8.7% | [3] -5.45% | [4] -13.9% | [5] 10% | [6] 6.9%

O=C(O)C/C=C/CC(=O)O
inactive: [1] -2.25% | [2] -13.5% | [3] -2.7% | [4] 4.45% | [5] 15.4% | [6] -3.15%

COC(=O)C(c1ccccc1)C(SCc1ccccc1)c1ccccc1 (stereo unspecified)
inactive: [1] 2.85% | [2] 1.15% | [3] -18.9% | [4] 0.95% | [5] -7.15% | [6] 4.7%

CSC(C1c2ccccc2N(C)C2=NC(=O)N(C)C(=O)C21Cl)S(=O)(=O)c1ccc(C)cc1 (stereo unspecified)
inactive: [1] 50.2% | [2] 12.2% | [3] 27.4% | [4] 35.7% | [5] 45.4% | [6] 51.3%

CCOC(=O)CN=c1nc(SC)sc2c(C(=O)OCC)nc(Sc3ccccc3)n12
inactive: [1] 1.25% | [2] -7.25% | [3] 1.55% | [4] 13.6% | [5] -11.4% | [6] 8.65%

Nc1ncnc2scnc12
inactive: [1] 14.4% | [2] -0.55% | [3] -8.5% | [4] 0.9% | [5] -3.25% | [6] 1.65%

O=C(CO)CC(=O)CCC(=O)Nc1cccc([N+](=O)[O-])c1
inactive: [1] -4.7% | [2] 21.5% | [3] 0% | [4] 42.8% | [5] -12.3% | [6] -4.35%

O=C(O)C(c1ccccc1)S(=O)(=O)c1ccccc1 (stereo unspecified)
inactive: [1] 3.55% | [2] -7% | [3] 8.85% | [4] -16.7% | [5] -11.5% | [6] 5.95%

CCOC(=O)NN1C(=O)C(=P(c2ccccc2)(c2ccccc2)c2ccccc2)C(C(=O)OC)=C1C
inactive: [1] -4.05% | [2] 4.45% | [3] -6.75% | [4] 11.8% | [5] -6.65% | [6] -4.85%

NC(=O)C1CC2CC(Cl)C1C2 (stereo unspecified)
inactive: [1] -0.5% | [2] -0.1% | [3] -18.1% | [4] -45% | [5] 9.65% | [6] -22.1%

CSc1n[nH]c(-c2cccs2)n1
inactive: [1] -6.6% | [2] -15.7% | [3] 19.9% | [4] -8.3% | [5] -6.35% | [6] -0.9%

O=C(NCCCl)Oc1ccccc1
inactive: [1] 6.85% | [2] -15.5% | [3] -7.95% | [4] -0.1% | [5] -4.9% | [6] -9.1%

C/C=C(\C)C(=O)OC1CC(C)(O)C(=O)C(OC(=O)/C(C)=C/C)C2(C)CCC(O)(C(C)C)C12 (stereo unspecified)
inactive: [1] -27.2% | [2] -30.1% | [3] -34.7% | [4] -16.8% | [5] -15% | [6] -24.8%

CCO/C(Cc1ccc(Cl)cc1)=N/NC(N)=S
inactive: [1] 39.6% | [2] 2% | [3] 24.9% | [4] 24.1% | [5] 21.2% | [6] -15.5%
